Shiga inhibitor – inhibitors of Shiga toxin in Vero cells | actives 9.2% (n = 290,000) | inhibition, % at 38.7 µM | AID 2315 | Vero cells, Shiga toxin protein synthesis inhibition reporter; in the data active means inhibition mostly above about 28%, no sharp cut-off; inactive means mostly below about 43%; further: 0% is about no effect
Pf growth 96h – P. falciparum growth inhibition at 96 hours; AID 504834; Potency, µM (titrated, usually from 28.7 µM), inactives show at the highest dose activity change, negative = inhibition, most hits filed as inhibitors; P. falciparum luciferase reporter growth, 96 h; actives 6.9% (n = 320,000); further: potency means the concentration at half of the fitted maximal effect; on the % scale 0 is the no-effect control and ±100 the full control effect
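Readout is luminescence from an integrated firefly luciferase in P. falciparum. Red cells, 2% hematocrit and 0.05% parasitemia final, were cultured with compound through two parasite generations (96 hours) at 37 C, 5% CO2.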
SARS PLpro yeast – inhibitors of SARS-CoV papain-like protease in yeast | Potency, µM (highest dose often 32.9 µM), without a hit: top-dose activity, positive = growth rescue, most hits filed as activators | S. cerevisiae expressing SARS-CoV PLpro, growth rescue | actives 0.19% (n = 330,000); calls by dose curve; further: potency means the concentration at half of the fitted maximal effect; 0% is about no effect; nearly all actives have a fitted effect of over 55% in size
NS1 function inh – blocks influenza NS1 protein function. actives 0.4% (n = 270,000). Potency, µM (top dose mostly 46.1 µM), inactives show at the highest dose activity, positive = more growth; calls by dose curve; further: potency means the concentration at half of the fitted maximal effect; actives are rising curves; nearly all actives have a fitted effect of over 50% in size
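Recovery from NS1-induced slow growth read by OD600 in budding yeast switched to galactose assay medium (pH 6.0, -URA) at 1:100 dilution. Compound 23 nl per well; the matching strain lacking NS1 serves as control.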
Pf growth 48h – P. falciparum growth inhibition at 48 hours (one generation). P. falciparum luciferase growth in erythrocytes, 48 h. Potency, µM (highest dose often 28.7 µM), inactives show at the highest dose activity change, negative = inhibition, usual class: inhibitors. actives 5.9% (n = 310,000). AID 504832; further: potency means the concentration at half of the fitted maximal effect; on the % scale 0 is the no-effect control and ±100 the full control effect
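Growth was read as firefly luciferase luminescence after a 48 h, 37 C, 5% CO2 exposure of compounds to reporter-bearing P. falciparum cultures (0.1% parasitemia, 2% hematocrit final) in Albumax-supplemented RPMI 1640.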
Cycloheximide cs – counter-screen hit for Shiga toxin inhibitors, cycloheximide | cell reporter, cycloheximide protein synthesis inhibition counterscreen | actives 12% (n = 300,000) | max response, %; in the data active means max response mostly above about 13%, no sharp cut-off; inactive means mostly below about 14%; further: read at 38.3 µM for the half of the compounds with a filed dose; 0% is about no effect
* = called active by the depositor; [ ] = remark or other dose. Shown are actives, neighbours in structure and some others; about 21% of the full set was active somewhere. Unless noted, the call rests on the fitted dose curve; in most records, active means well fitted inhibition curve with a large enough effect; inconclusive means small, poorly fitted or top-dose-only effect, or another doubt; inactive means no such curve, though single readings can be large or run the other way.

Results for O=C(NNc1nc2c(F)cccc2s1)C1=COCCO1 ?
Shiga inhibitor: 15.0; Pf growth 96h: 78.1%; SARS PLpro yeast: 0.2%; Pf growth 48h: 10.4%; Cycloheximide cs: 8.9

How did CCCCC(=O)Nc1ccc2oc(-c3ccncc3)nc2c1 do in these assays?
Shiga inhibitor: 39.4*; Pf growth 96h: -18.5%; SARS PLpro yeast: -6.4%; NS1 function inh: -16.4%; Pf growth 48h: -2.4%; Cycloheximide cs: 13.1*

What do the screens show for `CCOc1ccc(S(=O)(=O)Nc2cc(SCC(=O)O)c(O)c3ccccc23)cc1`?
Shiga inhibitor: 6.1; Pf growth 96h: 1.85µM*; SARS PLpro yeast: -31.6%; NS1 function inh: -103.1%; Pf growth 48h: 10.4µM*; Cycloheximide cs: 14.6

What do the screens show for `CCOC(=O)c1c(C)[nH]c(C(=O)OCC(=O)N2CCN(S(=O)(=O)c3ccccc3)CC2)c1C`?
Shiga inhibitor: -7.9; Pf growth 96h: -60.3%; SARS PLpro yeast: -0.7%; NS1 function inh: -1.0%; Cycloheximide cs: -2.9

What do the screens show for `COc1cc(-c2cc(C(=O)Nc3cccc(C(C)=O)c3)c3ccccc3n2)cc(OC)c1OC`?
Shiga inhibitor: 5.8; Pf growth 96h: -21.0%; SARS PLpro yeast: 3.1%; NS1 function inh: -0.9%; Pf growth 48h: inconclusive; Cycloheximide cs: 17.9*

Results for COc1ccc(CCn2c(N3CCN(C)CC3)nc3c2c(=O)[nH]c(=O)n3C)cc1 ?
Shiga inhibitor: -5.8; Pf growth 96h: -24.3%; SARS PLpro yeast: 7.1%; NS1 function inh: -0.1%; Cycloheximide cs: -1.0

How did COc1ccc(NC(=O)CN2C(=O)C(C)SC(C)C2=O)c(OC)c1 (configuration not stated) do in these assays?
Shiga inhibitor: -4.5; Pf growth 96h: 38.9%; SARS PLpro yeast: 25.0%; NS1 function inh: 13.6%; Pf growth 48h: 1.3%; Cycloheximide cs: 7.2

Results for CC(C)c1ccc(NC(=O)COc2ccccn2)cc1 ?
Shiga inhibitor: 84.0*; Pf growth 96h: 182.3%; SARS PLpro yeast: 0.1%; Pf growth 48h: 100.1%; Cycloheximide cs: 45.1*

How did O=C(Nc1ccc2c(c1)OCO2)c1ccc(N2CCCC2)c([N+](=O)[O-])c1 do in these assays?
Shiga inhibitor: 29.2; Pf growth 96h: inconclusive; SARS PLpro yeast: -52.3%; NS1 function inh: 13.2%; Pf growth 48h: 1.1%; Cycloheximide cs: 34.4*

Results for COc1cc2c(cc1OC)C1O[C@](CCCCN3C(=O)c4ccccc4C3=O)(C2)OC2=C1C(=O)OC1(CCCCC1)C2 ?
Shiga inhibitor: inactive; Pf growth 96h: inconclusive; SARS PLpro yeast: -0.8%[6.58 µM]; NS1 function inh: 23.2%; Pf growth 48h: inconclusive; Cycloheximide cs: -2.3

How did Cc1ccc(-c2cc(C(=O)N3CCOCC3)c3ccccc3n2)cc1 do in these assays?
Shiga inhibitor: 21.3; SARS PLpro yeast: -15.7%; NS1 function inh: -37.0%; Pf growth 48h: inconclusive; Cycloheximide cs: 2.3

How did COc1ccccc1CNc1ccccc1F do in these assays?
Shiga inhibitor: 23.9; Pf growth 96h: 21.8%; SARS PLpro yeast: -0.2%; NS1 function inh: -2.7%; Pf growth 48h: 26.0%; Cycloheximide cs: 16.9*

What do the screens show for `CC1(C)CC(NC(=O)c2cc(S(=O)(=O)N3CCCCC3)ccc2Cl)CC(C)(C)N1`?
Shiga inhibitor: -8.9; Pf growth 96h: -16.9%; SARS PLpro yeast: -3.0%; NS1 function inh: -2.2%; Pf growth 48h: -17.6%; Cycloheximide cs: -1.1

What do the screens show for `CC(=O)c1cccc(NC(=O)/C(=C\c2ccco2)NC(=O)c2cccs2)c1`?
Shiga inhibitor: 28.6*; Pf growth 96h: inconclusive; SARS PLpro yeast: 3.6%; NS1 function inh: 4.4%; Pf growth 48h: 17.9%; Cycloheximide cs: 12.9*

Results for CC(Oc1cccc(Cl)c1)C(=O)Nc1cc(S(=O)(=O)N2CCCCC2)ccc1N1CCOCC1 (configuration not stated) ?
Pf growth 96h: 10.4µM*; Pf growth 48h: 10.4µM*

What do the screens show for `COc1cc(/C=C/C(=O)N2CCCc3ccccc32)cc(OC)c1OC`?
Shiga inhibitor: 2.6; Pf growth 96h: 27.4%; SARS PLpro yeast: 3.9%; NS1 function inh: -2.0%; Pf growth 48h: 12.4%; Cycloheximide cs: 1.2

Results for CCCn1c(C)cc(C(=O)COC(=O)CN=C2NS(=O)(=O)c3ccccc32)c1C ?
Shiga inhibitor: 7.2; Pf growth 96h: 29.7%; SARS PLpro yeast: -0.1%; NS1 function inh: -6.9%; Pf growth 48h: 24.6%; Cycloheximide cs: -1.2

What do the screens show for `CCCCN(C(=O)c1ccc(-c2ccc([N+](=O)[O-])cc2)o1)c1c(N)n(CC(C)C)c(=O)[nH]c1=O`?
Pf growth 96h: -28.8%; SARS PLpro yeast: -0.9%; Pf growth 48h: inconclusive

How did CC(C)(C)c1ccc(OC(=O)c2ccc(-n3cncn3)nc2)cc1 do in these assays?
Shiga inhibitor: -1.7; Pf growth 96h: -12.9%; SARS PLpro yeast: -1.5%; Pf growth 48h: 356.4%; Cycloheximide cs: 18.8

Results for O=C1c2ccccc2C(=O)c2cc(S(=O)(=O)Nc3cccc4cccnc34)ccc21 ?
Shiga inhibitor: 16.7; Cycloheximide cs: 6.8

How did Cn1c(=O)[nH]c(=O)c2c1nc(N1CCOCC1)n2CC(O)COc1ccc2ccccc2c1 (configuration not stated) do in these assays?
Shiga inhibitor: -9.2; Pf growth 96h: 6.57µM*; SARS PLpro yeast: 5.6%; NS1 function inh: -8.5%; Pf growth 48h: -9.7%; Cycloheximide cs: -1.4

Results for COc1ccc(NC(=O)NC23CC4(C)CC(C)(CC(C)(C4)C2)C3)cc1 ?
Shiga inhibitor: -4.5; Pf growth 96h: inactive; SARS PLpro yeast: 11.5%; NS1 function inh: 22.2%; Pf growth 48h: inconclusive; Cycloheximide cs: -3.7

Results for CCOC(=O)c1ccc(NC2c3ccccc3C(=O)N2c2ccc(C)cn2)cc1 (configuration not stated) ?
Shiga inhibitor: 25.7; Pf growth 96h: 11.7µM*; SARS PLpro yeast: 0.5%; NS1 function inh: 1.2%; Cycloheximide cs: -2.8

Results for O=C(Nc1nnc(-c2cccnc2)o1)c1cccc(Cl)c1 ?
Shiga inhibitor: 2.3; Pf growth 96h: inconclusive; SARS PLpro yeast: 0.7%; Pf growth 48h: inconclusive; Cycloheximide cs: 6.3

Results for O=[N+]([O-])c1cccc(/C=C/C=N/Nc2nc(N3CCCCC3)nc(N3CCCCC3)n2)c1 ?
Shiga inhibitor: 16.9; Pf growth 96h: 1.1%; SARS PLpro yeast: -4.7%; Pf growth 48h: 6.3%; Cycloheximide cs: 7.6

How did COc1ccc2[nH]c(=O)c(CN(C)C(=O)c3cccs3)cc2c1 do in these assays?
Shiga inhibitor: 26.3; Pf growth 96h: 41.7%; SARS PLpro yeast: -0.6%; NS1 function inh: -8.1%; Pf growth 48h: 6.0%; Cycloheximide cs: 6.9

What do the screens show for `CCNC(=O)NC(=O)C(C)OC(=O)[C@H](C)NS(=O)(=O)c1c(C)c(C)cc(C)c1C` (some centres not stated)?
Shiga inhibitor: -2.2; Pf growth 96h: 73.9%; SARS PLpro yeast: -0.7%; NS1 function inh: -3.6%; Pf growth 48h: 29.7%; Cycloheximide cs: -6.1

How did COc1ccc(NC(=O)c2cc3ccccc3[nH]2)cc1 do in these assays?
Shiga inhibitor: 64.4*; Pf growth 96h: 113.5%; SARS PLpro yeast: 0.7%; NS1 function inh: -14.5%; Pf growth 48h: 131.3%; Cycloheximide cs: 40.2*

Source: PubChem BioAssay
